# Test results reported in ChEMBL document CHEMBL1961873, “Compounds: GSK PKIS; Assays: Nanosyn kinase panel” (2012).
# “And” between values parts separate entries of the source, which are not always exact repeats. Equal entries are not always repeated.
# How the values were obtained:
# [1] = target: High affinity nerve growth factor receptor (Homo sapiens) (UniProt P04629); settings: at 1 µM;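 also: each value is the mean percent inhibition of TRKA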
# [2] = target: BDNF/NT-3 growth factors receptor (Homo sapiens) (UniProt Q16620); settings: at 0.1 µM
# [3] = target: BDNF/NT-3 growth factors receptor (Homo sapiens) (UniProt Q16620); settings: at 1 µM
# [4] = target: NT-3 growth factor receptor (Homo sapiens) (UniProt Q16288); settings: at 0.1 µM
# [5] = target: NT-3 growth factor receptor (Homo sapiens) (UniProt Q16288); settings: at 1 µM
# [6] = target: T1, Tyrosine-protein kinase TXK (Homo sapiens) (UniProt P42681); settings: at 0.1 µM
# T1 sequence (whole entry): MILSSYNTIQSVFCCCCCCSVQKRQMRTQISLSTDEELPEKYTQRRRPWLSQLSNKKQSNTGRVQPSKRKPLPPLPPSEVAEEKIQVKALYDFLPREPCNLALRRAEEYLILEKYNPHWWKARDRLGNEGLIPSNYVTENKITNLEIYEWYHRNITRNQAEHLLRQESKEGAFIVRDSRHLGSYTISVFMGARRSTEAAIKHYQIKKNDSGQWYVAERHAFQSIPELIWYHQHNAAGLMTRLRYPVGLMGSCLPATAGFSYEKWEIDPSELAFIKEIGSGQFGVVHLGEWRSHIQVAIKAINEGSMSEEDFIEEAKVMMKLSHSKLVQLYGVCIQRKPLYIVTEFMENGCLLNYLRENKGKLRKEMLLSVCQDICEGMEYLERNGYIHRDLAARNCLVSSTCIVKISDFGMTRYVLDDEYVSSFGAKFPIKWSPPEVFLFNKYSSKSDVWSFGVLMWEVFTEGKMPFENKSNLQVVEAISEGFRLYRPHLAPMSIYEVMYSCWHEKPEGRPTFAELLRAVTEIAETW
# [7] = target: T1, Tyrosine-protein kinase TXK (Homo sapiens); settings: at 1 µM
# [8] = target: Non-receptor tyrosine-protein kinase TYK2 (Homo sapiens) (UniProt P29597); settings: at 0.1 µM;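 also: each value is a mean of the inhibition readings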
# [9] = target: T2, Dual specificity protein kinase TTK (Homo sapiens) (UniProt P33981); settings: at 1 µM;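 also: reported figures are mean TTK inhibition at 1 µM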
# T2 sequence (whole entry): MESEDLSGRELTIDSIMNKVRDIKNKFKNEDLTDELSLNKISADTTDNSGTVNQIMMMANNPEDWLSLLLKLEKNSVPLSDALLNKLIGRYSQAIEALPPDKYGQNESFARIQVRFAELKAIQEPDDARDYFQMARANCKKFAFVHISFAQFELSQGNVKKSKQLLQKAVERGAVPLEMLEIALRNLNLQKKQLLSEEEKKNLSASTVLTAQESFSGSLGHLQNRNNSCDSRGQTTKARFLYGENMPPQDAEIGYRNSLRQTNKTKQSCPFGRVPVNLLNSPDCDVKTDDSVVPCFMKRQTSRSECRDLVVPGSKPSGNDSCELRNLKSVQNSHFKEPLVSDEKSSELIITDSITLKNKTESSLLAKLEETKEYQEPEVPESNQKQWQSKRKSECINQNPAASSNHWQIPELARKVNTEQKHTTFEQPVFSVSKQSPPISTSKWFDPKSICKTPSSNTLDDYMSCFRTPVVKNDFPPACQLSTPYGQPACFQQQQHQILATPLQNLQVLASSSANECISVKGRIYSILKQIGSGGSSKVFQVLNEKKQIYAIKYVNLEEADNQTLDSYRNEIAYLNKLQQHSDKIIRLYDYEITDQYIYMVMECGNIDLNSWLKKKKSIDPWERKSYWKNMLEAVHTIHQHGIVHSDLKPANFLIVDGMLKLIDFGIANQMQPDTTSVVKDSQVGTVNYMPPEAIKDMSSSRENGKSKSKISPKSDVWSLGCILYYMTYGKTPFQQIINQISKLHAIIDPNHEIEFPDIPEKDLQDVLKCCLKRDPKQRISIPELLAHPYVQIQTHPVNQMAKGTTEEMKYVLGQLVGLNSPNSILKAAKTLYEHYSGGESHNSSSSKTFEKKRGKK
# [10] = target: T3, Aurora kinase A (Homo sapiens) (UniProt O14965); settings: at 0.1 µM;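 also: each reported value is a mean percent inhibition of Aurora-A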
# T3 sequence (whole entry): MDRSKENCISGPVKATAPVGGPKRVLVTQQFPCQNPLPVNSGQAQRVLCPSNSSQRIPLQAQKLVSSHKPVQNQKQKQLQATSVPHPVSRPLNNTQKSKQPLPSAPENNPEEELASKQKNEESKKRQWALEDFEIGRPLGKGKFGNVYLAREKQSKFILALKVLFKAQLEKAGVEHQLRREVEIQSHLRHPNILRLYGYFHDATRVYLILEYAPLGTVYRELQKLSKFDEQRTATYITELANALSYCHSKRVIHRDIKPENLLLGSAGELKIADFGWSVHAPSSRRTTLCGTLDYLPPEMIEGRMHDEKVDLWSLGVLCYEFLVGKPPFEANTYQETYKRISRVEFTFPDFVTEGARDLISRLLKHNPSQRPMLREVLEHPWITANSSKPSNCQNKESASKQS
# BDNF/NT-3 growth factors receptor (Homo sapiens), sequence (Q16620 32-822 limits assumed): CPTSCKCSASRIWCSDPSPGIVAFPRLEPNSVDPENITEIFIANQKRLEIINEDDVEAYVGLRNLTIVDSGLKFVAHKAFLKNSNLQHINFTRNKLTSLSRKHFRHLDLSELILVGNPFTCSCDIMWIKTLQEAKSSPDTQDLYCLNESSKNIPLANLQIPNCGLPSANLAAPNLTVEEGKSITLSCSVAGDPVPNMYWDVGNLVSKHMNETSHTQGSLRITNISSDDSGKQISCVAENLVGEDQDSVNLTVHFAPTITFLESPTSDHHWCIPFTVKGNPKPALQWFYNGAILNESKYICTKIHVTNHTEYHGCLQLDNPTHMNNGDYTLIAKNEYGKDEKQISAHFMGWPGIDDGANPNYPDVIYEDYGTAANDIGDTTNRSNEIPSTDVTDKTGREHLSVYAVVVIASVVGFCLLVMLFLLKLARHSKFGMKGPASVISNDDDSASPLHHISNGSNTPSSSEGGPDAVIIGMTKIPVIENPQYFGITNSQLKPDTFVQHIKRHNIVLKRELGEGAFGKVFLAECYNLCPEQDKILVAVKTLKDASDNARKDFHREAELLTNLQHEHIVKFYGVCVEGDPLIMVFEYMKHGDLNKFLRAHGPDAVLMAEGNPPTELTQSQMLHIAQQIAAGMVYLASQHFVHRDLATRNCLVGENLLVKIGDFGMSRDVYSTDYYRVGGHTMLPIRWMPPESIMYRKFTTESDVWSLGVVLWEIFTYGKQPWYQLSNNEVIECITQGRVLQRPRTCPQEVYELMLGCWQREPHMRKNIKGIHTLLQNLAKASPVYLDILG
# Non-receptor tyrosine-protein kinase TYK2 (Homo sapiens), sequence (P29597 whole entry): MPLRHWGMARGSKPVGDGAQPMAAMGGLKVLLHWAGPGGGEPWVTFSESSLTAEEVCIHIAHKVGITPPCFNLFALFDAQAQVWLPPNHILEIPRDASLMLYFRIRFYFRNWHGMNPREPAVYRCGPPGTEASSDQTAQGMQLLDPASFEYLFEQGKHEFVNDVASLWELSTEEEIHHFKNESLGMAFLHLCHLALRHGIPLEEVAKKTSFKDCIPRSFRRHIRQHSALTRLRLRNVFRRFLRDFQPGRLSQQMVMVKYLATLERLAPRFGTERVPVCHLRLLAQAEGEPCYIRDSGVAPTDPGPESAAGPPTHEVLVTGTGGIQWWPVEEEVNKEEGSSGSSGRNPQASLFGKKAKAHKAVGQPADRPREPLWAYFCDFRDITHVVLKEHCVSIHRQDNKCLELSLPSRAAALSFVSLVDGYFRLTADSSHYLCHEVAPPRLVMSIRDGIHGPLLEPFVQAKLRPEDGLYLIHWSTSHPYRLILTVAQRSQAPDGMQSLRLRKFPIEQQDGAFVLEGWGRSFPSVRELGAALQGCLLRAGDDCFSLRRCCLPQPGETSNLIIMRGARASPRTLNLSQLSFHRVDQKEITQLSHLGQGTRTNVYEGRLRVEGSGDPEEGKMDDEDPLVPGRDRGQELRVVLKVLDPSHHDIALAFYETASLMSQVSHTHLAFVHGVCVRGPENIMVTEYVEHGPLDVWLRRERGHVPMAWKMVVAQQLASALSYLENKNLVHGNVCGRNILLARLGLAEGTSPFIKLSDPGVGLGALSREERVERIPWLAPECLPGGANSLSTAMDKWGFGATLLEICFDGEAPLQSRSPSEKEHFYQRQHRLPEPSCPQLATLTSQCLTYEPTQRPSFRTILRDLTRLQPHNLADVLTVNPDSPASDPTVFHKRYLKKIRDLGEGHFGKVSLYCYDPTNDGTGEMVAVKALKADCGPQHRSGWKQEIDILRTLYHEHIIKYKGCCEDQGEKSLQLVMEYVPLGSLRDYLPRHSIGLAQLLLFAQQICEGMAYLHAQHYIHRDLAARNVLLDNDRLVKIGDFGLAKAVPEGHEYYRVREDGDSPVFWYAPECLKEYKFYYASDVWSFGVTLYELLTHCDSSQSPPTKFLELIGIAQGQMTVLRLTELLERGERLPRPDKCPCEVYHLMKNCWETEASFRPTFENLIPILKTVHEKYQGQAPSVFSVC
# NT-3 growth factor receptor (Homo sapiens), sequence (Q16288 32-839 limits assumed): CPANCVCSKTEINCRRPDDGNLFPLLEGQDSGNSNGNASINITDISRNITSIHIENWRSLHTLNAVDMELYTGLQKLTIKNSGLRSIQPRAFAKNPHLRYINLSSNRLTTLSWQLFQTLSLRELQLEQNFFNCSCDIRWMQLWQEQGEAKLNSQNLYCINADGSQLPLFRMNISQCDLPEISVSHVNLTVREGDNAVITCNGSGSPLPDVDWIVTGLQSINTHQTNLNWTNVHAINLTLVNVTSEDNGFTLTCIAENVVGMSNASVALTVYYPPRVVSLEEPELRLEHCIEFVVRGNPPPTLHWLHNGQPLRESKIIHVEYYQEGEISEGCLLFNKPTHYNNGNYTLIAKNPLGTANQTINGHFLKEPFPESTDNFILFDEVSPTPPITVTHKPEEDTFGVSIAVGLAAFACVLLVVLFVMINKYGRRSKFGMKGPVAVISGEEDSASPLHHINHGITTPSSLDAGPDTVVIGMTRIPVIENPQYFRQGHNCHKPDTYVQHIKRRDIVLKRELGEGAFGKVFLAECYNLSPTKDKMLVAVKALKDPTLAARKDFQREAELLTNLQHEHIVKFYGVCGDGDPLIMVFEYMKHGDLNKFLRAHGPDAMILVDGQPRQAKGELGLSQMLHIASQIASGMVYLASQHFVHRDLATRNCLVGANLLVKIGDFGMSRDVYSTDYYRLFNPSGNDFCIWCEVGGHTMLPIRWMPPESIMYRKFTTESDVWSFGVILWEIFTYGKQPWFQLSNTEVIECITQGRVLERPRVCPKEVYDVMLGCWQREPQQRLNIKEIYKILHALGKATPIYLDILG
# High affinity nerve growth factor receptor (Homo sapiens), sequence (P04629 33-796 limits assumed): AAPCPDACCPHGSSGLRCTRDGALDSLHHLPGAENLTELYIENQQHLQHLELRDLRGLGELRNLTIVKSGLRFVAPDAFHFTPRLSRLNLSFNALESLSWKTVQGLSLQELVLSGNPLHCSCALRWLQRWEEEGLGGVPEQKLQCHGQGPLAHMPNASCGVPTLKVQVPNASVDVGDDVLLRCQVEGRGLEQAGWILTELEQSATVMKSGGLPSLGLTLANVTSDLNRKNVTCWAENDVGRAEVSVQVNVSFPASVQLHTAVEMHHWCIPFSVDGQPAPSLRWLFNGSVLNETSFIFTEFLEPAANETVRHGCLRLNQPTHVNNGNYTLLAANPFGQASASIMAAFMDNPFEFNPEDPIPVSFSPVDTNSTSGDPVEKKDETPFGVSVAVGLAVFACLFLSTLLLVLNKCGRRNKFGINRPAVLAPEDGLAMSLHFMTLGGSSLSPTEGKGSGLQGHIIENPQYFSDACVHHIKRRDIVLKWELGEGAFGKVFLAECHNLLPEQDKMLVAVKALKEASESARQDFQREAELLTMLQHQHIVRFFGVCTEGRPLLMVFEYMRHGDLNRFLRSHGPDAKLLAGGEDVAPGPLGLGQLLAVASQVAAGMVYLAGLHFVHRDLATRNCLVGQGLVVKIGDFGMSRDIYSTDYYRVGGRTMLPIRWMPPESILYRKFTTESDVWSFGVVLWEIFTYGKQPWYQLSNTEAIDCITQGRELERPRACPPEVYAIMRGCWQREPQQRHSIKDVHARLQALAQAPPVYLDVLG
SMILES,inhibition [1],inhibition [2],inhibition [3],inhibition [4],inhibition [5],inhibition [6],inhibition [7],inhibition [8],inhibition [9],inhibition [10]
NS(=O)(=O)c1cccc(N/C=C2\C(=O)Nc3ccccc32)c1,16.2%,6.02%,32.9%,6.86%,32.3%,4.29%,6.83%,-2.94%,21.3%,7.85%
Nc1nonc1-c1nc2cnccc2n1C1CC1,0.83% and 3.35%,1.21% and 3.09%,3.17% and -0.36%,2.17% and 1.89%,3.84% and 1.11%,4.13% and -0.96%,5.76% and -3.04%,-4.88% and 0.09%,5.15% and -6.34%,3.77% and -2.63%
CCCNc1cccc(-n2ncc3c(N/N=C/c4ccncc4)ncnc32)c1,7.34%,5.18%,33.9%,4.23%,36.8%,2.17%,8.54%,-0.85%,15.7%,9.48%
NS(=O)(=O)c1ccc(N/N=C2\C(=O)Nc3cccc(CCc4ccncc4)c32)cc1,19.1%,17%,45.4%,17.3%,41.9%,2.92%,8.22%,-0.26%,38.7%,28.1%
COc1ccc(-c2nn3ncccc3c2-c2ccnc(Nc3ccc(F)c(F)c3)n2)cc1,3.36%,2.76%,8.32%,2.73%,4.85%,2.4%,5%,-2.09%,-0.7%,2.87%
COc1c(C(N)=O)cc(-c2ccc(Cl)cc2)cc1-c1ccc(S(N)(=O)=O)cc1,4.22%,2.88%,3.12%,2.54%,2.2%,9.73%,4.4%,-0.68%,12.9%,2.86%
COc1cc(Nc2ncc(-c3ccccc3)o2)cc(OC)c1,19.7%,8.32%,35.2%,6.57%,30.5%,-1%,8.54%,-5.97%,11.9%,5.61%
CC(C)c1ccc(-c2cc(-c3c[nH]nc3-c3ccccn3)ccn2)cc1,2.9%,0.33%,2.07%,0.32%,1.76%,2.1%,2.05%,0.66%,11.3%,1.03%
CNC(=O)c1sc(-n2cnc3cc(OC)c(OC)cc32)cc1OCc1ccccc1C(F)(F)F,4.9%,1.8%,4.02%,3.06%,6.32%,5.54%,11.5%,-2.35%,7.09%,3.14%
O=C(O[C@H]1CN[C@H](C#Cc2cc3ncnc(Nc4ccc(OCc5cccc(F)c5)c(Cl)c4)c3s2)C1)N1CCOCC1,0.52%,3.03%,5.79%,2.99%,7.73%,1.89%,1.16%,-6.96%,13%,1.79%
Cc1cc(O)cc(C)c1/C=C/c1cncc(C(=O)OC(C)(C)C)c1,2.95%,2.88%,5.2%,2.87%,5.85%,8.06%,36.9%,-0.75%,4.42%,2.02%
CC1=C(C(=O)Nc2ccc3[nH]nc(C)c3c2)C(c2ccc(C(F)(F)F)cc2)CC(=O)N1 (stereo not given),3.25%,1%,3.58%,2.43%,6.4%,3.55%,6.06%,0.25%,-0.26%,17.9%
CC1=C(C(=O)Nc2ccc3[nH]ncc3c2)C(c2ccc(F)cc2)N=C(c2ccc(C(F)(F)F)nc2)N1 (stereo not given),4.07%,1.02%,1.46%,2.88%,3.8%,3.02%,4.16%,-0.65%,-4.56%,4.97%
Fc1ccc(Nc2nccc(-c3c(-c4ccc(C(F)(F)F)cc4)nn4ncccc34)n2)cc1F,1.59%,2.27%,2.56%,3.55%,2.83%,2.95%,4.27%,-3.95%,8.25%,3.59%
CNC(=O)c1cncc(/C=C/c2ccccc2C)c1,1.73%,2.61%,4.3%,3.82%,5.34%,6.85%,24.5%,-2.79%,11.7%,1.35%
